Only a selection was taken, and hits are over-represented in it overall.
TTR transcr act: activators of transthyretin transcription | hit rate 1.3% among 92,000 | AID 1117267 | activation, % at 16.7 µM | SH-SY5Y TTR promoter Gaussia luciferase, luminescence; 100% = recombinant luciferase protein wells;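 active = activation above the mean of all tested compounds plus 3 SD, cut at about 9.5% in these data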;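 note: cells exposed to compounds for one day before reading; 0% = median of all test compound wells on the plate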
TTR inh HuH7: decreases TTR transcription in HuH7 cells in activator counter-screen. shares compounds with TTR transcr act. HuH7 TTR promoter-Gaussia luciferase reporter, luminescence. inhibition, % at 16.7 µM. hit rate 4% among 1,100;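 active = average inhibition above the solvent-only control wells' mean plus 3 SD, cut at about 15% in these data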;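 note: 0% = cells with DMSO only and 100% = cells with inhibitor control FD; inhibitors lower well luminescence so higher value means more inhibition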
TTR up confirm: confirmation of human transthyretin transcription activators; shares compounds with TTR transcr act; SHSY5Y TTR promoter Gaussia luciferase, luminescence; 100% = purified Lucia enzyme wells, no cells; activation, % at 16.7 µM; 1,100 tested, under 10 active;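 active = mean activation above a set limit taken from the earlier primary screen, cut at about 11% in these data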;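 note: 0% = DMSO-treated cells and 100% = recombinant Lucia luciferase without cells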
* = called active by the depositor.

SMILES | TTR transcr act | others
COC(=O)C(CCCCNC(=O)OCc1ccccc1)NC(=O)CN (stereo not given) | 1
CN(Cc1ccccc1)C(=O)OCc1cn(Cc2cccc(C(F)(F)F)c2)nn1 | 1
CCOC(=O)[C@@]12CCCC3=C1N(CCC3)C(=O)[C@H]2CC(=O)NCc1cccc(C(F)(F)F)c1 | 2
COc1ccc(CNC2CCC23CCC(c2ccccc2)CC3)cc1OC (stereo not given) | 0
COC(=O)[C@]12C[C@H](CC(=O)NCc3cccc4ccccc34)C(=O)N(Cc3ccc(Cl)cc3Cl)C1=C[C@H](C1CCCC1)O[C@@H]2C | -1
Cc1cc(C)nc(NC(=S)N2CCN(c3ncc(C(F)(F)F)cc3Cl)CC2)c1 | 1
CCN(CC)CCCNC(=O)C1(N[C@@H](Cc2c[nH]c3ccccc23)C(=O)NCC(OC)OC)CCCCC1 | 0
CCOC(=O)c1cc(OCC)c2c(ccc3ccccc32)n1 | 0
O=C(NC(=S)Nc1ccccc1Cl)c1csnn1 | 13* | TTR inh HuH7=-12;TTR up confirm=0
CC(=O)c1ccc(NC(=O)NNS(=O)(=O)c2ccc(F)cc2)cc1 | -1
COc1ccc(/C=C/C(=O)N/C(=C\c2ccco2)C(=O)NCCc2nc3ccccc3[nH]2)cc1 | 12* | TTR inh HuH7=4;TTR up confirm=-1
O=C(Nc1ccc2c(c1)OCO2)C1CC(=O)N(CCc2ccccc2)C1 (stereo not given) | -2
COc1ccc(Cl)cc1CN1CCOCC1 | 0
C[C@@H]1COc2cc(Br)ccc2S(=O)(=O)N1Cc1cn(CCC2OCCO2)nn1 | 1
O=C(Nc1cc(Cl)ccc1N1CCOCC1)c1ccc2c(c1)OCCO2 | 0
COc1c(C(C)(C)C)cc(S(=O)(=O)N2c3ccccc3C[C@H]2C)cc1C(C)(C)C | 2
CNC(=O)C[C@@H]1CC[C@@H]2[C@H](COc3ccc(NC(=O)c4cccc(F)c4)cc3C(=O)N2C)O1 | 3
C=CCN1C(=O)[C@H](CC(=O)NCC2CCCCC2)[C@@]2(C(=O)OCC)CCCC=C12 | 0
COc1ccc(OC)c(C2C(C(=O)O)c3ccccc3C(=O)N2C)c1 (stereo not given) | -2
COc1cccc(C2CC(OCCF)=CC(=O)O2)c1 (stereo not given) | -1
O=C(N/C(=C\c1cccs1)C(=O)N1CCOCC1)c1ccco1 | -1
NC1=NS(=O)(=O)Nc2ccccc21 | -1
CC1(C)CC(=O)C=C(c2ccc(Oc3ccccc3)cc2)C1 | -3
COc1ccccc1NC(=O)CCC(=O)O | 15* | TTR inh HuH7=5;TTR up confirm=-1
CC1(C)CC(=O)C=C(c2ccc(I)cc2)C1 | 2
SMILES | TTR transcr act | others
CCCCc1cc(=O)oc2cc(OCC(=O)NCCN3CCOCC3)c(Cl)cc12 | 11* | TTR inh HuH7=-25;TTR up confirm=2
O=C(NCCc1nc2ccccc2[nH]1)/C(=C/c1ccco1)NC(=O)c1ccccc1Br | -1
NC(=O)c1ccc(NC(=O)c2ccc3c(c2)OCO3)cc1 | 1
COc1cc(C(=O)NC(=S)Nc2ccc3ccccc3c2)cc(OC)c1OC | 2
Cc1cc(N2CCC(C)CC2)nc2ccccc12 | -1
O=C1c2ccccc2C(=O)N1Cc1cccnc1 | -2
O=C(CN(C(=O)OCC1c2ccccc2-c2ccccc21)[C@@H](Cc1ccccc1)C(=O)O)OCc1ccc(C(=O)NCc2ccccc2)cc1 | 12* | TTR inh HuH7=-21;TTR up confirm=2
CN=C1NC(=O)/C(=C\c2cc(C)n(-c3ccccc3F)c2C)S1 | 3
CCc1c(C)n([O-])c2c([n+]1=O)CCC2 | 12* | TTR inh HuH7=-17;TTR up confirm=0
Cc1ccc(S(=O)(=O)N2C=C(c3ccccc3)c3ccccc3-c3ccccc32)cc1 | 3
Cc1nn2cc(-c3ccccc3)nc2[nH]c1=O | 10* | TTR inh HuH7=1;TTR up confirm=0
C#CCOCCOCCOCCNc1nc(N2CCOCC2)nc(N2CCN(C(=O)[C@H](CC(N)=O)n3cc([C@@H](N)C(C)C)nn3)CC2)n1 | -1
CCOC(=O)C1=C(CSc2nc(-c3ccncc3)ccc2C#N)OC(N)=C(C#N)C1c1ccc(OC)cc1 (stereo not given) | 2
O=C(NCc1cccc(Cl)c1)NC(=O)c1csc([N+](=O)[O-])c1 | 12* | TTR inh HuH7=-9;TTR up confirm=0
O=C(OCc1cn(Cc2cccc(C(F)(F)F)c2)nn1)N1CCOCC1 | 1
CCOC(=O)C1CCN(C(=O)C(C)(C)NC(=O)Nc2ccc3c(c2)CCC3)CC1 | -2
Cc1ccccc1CN1CCCCC(NC(=O)Nc2cccc(F)c2)C1=O (stereo not given) | 0
C=CCN1C(C(=O)OCC)CSCCS1(=O)=O (stereo not given) | 1
C=CC[C@@H](CC(=O)N[C@H](CO)Cc1ccccc1)C(=O)N[C@@H](COC(=O)[C@@H](CC=C)Cc1ccc(F)cc1)Cc1ccccc1 | 4
Cc1ccc2c(Cl)cc(Cl)c(OCC(=O)NC(=O)NCc3ccco3)c2n1 | -2
Cc1ccccc1NC(=O)CCCSc1nc2ccccc2s1 | 12* | TTR inh HuH7=-16;TTR up confirm=0
COc1ccc(-c2nc3ccccc3c(=O)n2Cc2ccccc2)cc1COc1ccc(NC(C)=O)cc1 | 3
Cc1ccc(CN2CCCCC(NC(=O)c3ccc(Br)cc3)C2=O)cc1 (stereo not given) | -2
CCc1c2c3n4c1CCC[C@@H]4C[C@@H]3O[Si](C(C)C)(C(C)C)OC(C)C2=O (stereo not given in full) | -2
COc1ccc2oc(=O)c(-c3nnc(N)s3)cc2c1 | 10* | TTR inh HuH7=-10;TTR up confirm=2
SMILES | TTR transcr act | others
O=S(=O)(c1ccc(SCc2c(F)cccc2Cl)nc1)N1CCCC1 | -1
Cc1ccc(C(=O)O/N=C2\CCCc3ccccc32)cc1 | 23* | TTR inh HuH7=-2;TTR up confirm=0
CCCC1CCC2(CC1)CCC2OC(=S)Nc1ccccc1OC (stereo not given) | 0
CSC1=NCCN1C(=O)Cc1ccc(F)cc1 | 10* | TTR inh HuH7=-2;TTR up confirm=-1
O=[n+]1c2c(n([O-])c3c1CCCC3)CCCC2 | 0
COC[C@H]1CCCN1c1cccc2c1S(=O)(=O)N1CC[C@H](C1)O2 | -1
O=C(c1ccco1)N1CCN(C2CC(=O)N(c3ccc(F)c(Cl)c3)C2=O)CC1 (stereo not given) | 10* | TTR inh HuH7=-1;TTR up confirm=0
COC(=O)[C@]12C[C@H](CC(=O)NCc3ccccc3)C(=O)N(Cc3ccco3)C1=C[C@H](COCc1ccccc1)O[C@@H]2C | 1
O=C(NC1CCCCN(Cc2ccc(Cl)cc2)C1=O)c1ccccn1 (stereo not given) | -1
COc1ccc(-c2noc(-c3ccoc3C)n2)cc1OC | 0
COc1ccc(CC(=O)N2CCN=C2SC)cc1OC | 1
COC[C@@H]1CCCN1c1ccc2c(c1)OCCCN(C1CC1)S2(=O)=O | 4
CCc1ccc(-n2ncc(Cl)c(Oc3ccc(OC)cc3)c2=O)cc1 | -2
C[C@H](c1ccccc1)N1C[C@@H](COCc2ccccc2)Oc2cccc(F)c2S1(=O)=O | 4
COCCNC(=O)C1c2cc(OC)c(OC)cc2C(=O)N(C)C1c1cccnc1 (stereo not given) | 3
